Hits are enriched below; roughly 1.8% of the tested compounds scored in any of these assays.
GRP78 ERSR act: induces the endoplasmic reticulum stress response in human glioma cells | Potency, µM, usual class: activators | U87-MG GRP78 promoter luciferase reporter, 16 h | AID 602332 | 420,000 tested, 0.02% active; also: series mostly up to about 76 µM; nearly all actives have a fitted effect of over 35% in size
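ERSR induction read as luciferase luminescence (Bright-Glo, 10 min at room temperature) in stably transfected human U87-MG glioma cells exposed to compounds for 16 h, using GRP78 as sensor.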
A-T KAP1 phos: potential ataxia-telangiectasia treatment. 320,000 tested, 0.19% active. F2112 A-T fibroblasts, KAP-1 phosphorylation AlphaLISA; neocarzinostatin DNA damage 30 min before lysis. AID 485349. Potency, µM (highest dose often 57.5 µM), hits mostly activators; also: nearly all actives have a fitted effect of over 45% in size
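hTERT-immortalized A-T patient fibroblasts (F2112), 500 cells/well in OPTI-MEM, 1% FBS, got compounds for 60 min, then NCS for 30 min at 37C. Lysates were then assayed for phospho-KAP-1 by AlphaLISA (anti-pKAP1 donor, anti-KAP1 acceptor beads), 6 hr at 25C.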
ClpP mod: qHTS Assay for Activators of ClpP | ATP-dependent Clp protease proteolytic subunit (Bacillus subtilis (strain 168)), P80244 | purified B. subtilis ClpP, FRET peptide cleavage, 20 min | Potency, µM (highest dose often 57.5 µM) | 340,000 tested, 1.9% active | AID 651965, 2013; active = well fitted falling curve with a large enough effect; inconclusive = small, poorly fitted or top-dose-only effect; inactive = no such curve, though single readings can be large or run the other way; also: the source files actives as falling curves though it sought activators and does not explain the sign; nearly all actives have a fitted effect of over 65% in size
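FRET quenching reversal measured ClpP activation: 10 microg/mL B. subtilis ClpP at pH 8 with the FRET-FV decapeptide, read at 430 nm after 320 nm excitation. The 20-min minus 0-min signal was scaled between DMSO/no-enzyme wells and ADEP (5.8 microM final).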
Mito fusion yeast: blocks mitochondrial division or promotes mitochondrial fusion; S. cerevisiae fusion-defective mutant growth rescue, CellTiterGlo 48 h; Potency, µM (series often up to 46.1 µM), actives largely listed as activators; 320,000 tested, 0.23% active; also: nearly all actives have a fitted effect of over 45% in size
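Luminescent cell viability in 1536-well qHTS format served as the measure of rescued growth in ts fusion-mutant S. cerevisiae cultured on non-fermentable YPEG for 48 hours at 37C.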
TCR activator: activators of T cell receptors; primary human leukocytes, anti-CD3, IL-2 HTRF, 48 h; Potency, µM (top dose mostly 9.22 µM), usual class: activators; 330,000 tested, under 10 active
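Using a-CD3 beads without co-stimulation, primary human leukocytes were exposed to compounds for 48 hr. An HTRF IL-2 kit measured the cytokine, with europium-to-d2 energy transfer producing emission at 665nm upon 320nm excitation.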
MBNL1 CUG block: inhibitors of human MBNL1 binding to CUG repeat RNA; Q9NR56; TR-FRET MBNL1-His/biotin-(CUG)12 binding, 665/545 ratio; Potency, µM (titrated, usually from 57.5 µM), actives largely listed as inhibitors; 280,000 tested, 0.036% active; AID 2675; active = well fitted inhibition curve with a large enough effect in the signal ratio, with a control signal flat, not every such curve was filed as active; inconclusive = small, poorly fitted or top-dose-only effect, or effect the other way, or a change in a side signal; inactive = no such curve, though single readings can be large or run the other way; the % refers to the signal ratio
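TR-FRET readout: Ex 340 nm, 665/545 nm emission ratio, normalized to buffer-only (basal) and MBNL1-(CUG)12 controls. Complex of MBNL1-His with Biotin-(CUG)12, compounds 92 nM–58 uM, incubated 60 min at room temperature.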
Numbers stand for hits; ! = a repeat was not active; [ ] = another dose, or the depositor's remark. Unless noted, calls follow the shape of the dose curve; as a rule, active = well fitted curve in the direction sought with a large enough effect; inconclusive = small, poorly fitted or top-dose-only effect, or another doubt; inactive = no such curve, though single readings can be large; an effect the other way counts as inactive or inconclusive.

What do the screens show for `COC[C@@H]1CCCN1c1ccc2c(c1)O[C@@H](COCc1ccccc1)CN([C@@H](C)c1ccccc1)S2(=O)=O`?
ClpP mod: 14µM

How did CC1(C)Cc2c(C#N)c(SCCO)nc(N3CCOCC3)c2CO1 do in these assays?
GRP78 ERSR act: inactive; A-T KAP1 phos: inactive; ClpP mod: inactive; Mito fusion yeast: inactive; TCR activator: inactive; MBNL1 CUG block: inactive

How did CCc1c(N)nc(N)nc1Nc1ccccc1Cl do in these assays?
GRP78 ERSR act: inactive; TCR activator: inactive

Results for O=C(NCCO)C1CCN(C(=O)c2ccc(-c3ccccc3)cc2)CC1 ?
GRP78 ERSR act: inactive; A-T KAP1 phos: inactive[11.5 µM]; ClpP mod: 32µM; Mito fusion yeast: inactive; MBNL1 CUG block: inactive

How did CN(C(=O)c1ccno1)c1nnc(-c2ccccn2)s1 do in these assays?
GRP78 ERSR act: inactive; A-T KAP1 phos: inactive; ClpP mod: inactive; Mito fusion yeast: inactive; TCR activator: inactive; MBNL1 CUG block: inactive

How did CCOC(=O)N1CCN(Cc2ccc3c(c2)CN(C(=O)c2cc(-c4ccccc4)no2)CCO3)CC1 do in these assays?
GRP78 ERSR act: inactive

What do the screens show for `COc1ccc(-c2nc(-c3ccccc3)c(-c3ccc(O)cc3)[nH]2)cc1`?
GRP78 ERSR act: inactive; ClpP mod: 5µM

How did O=C(NCCN1CCOCC1)c1cnn(-c2nccc(-c3ccccc3F)n2)c1C1CC1 do in these assays?
GRP78 ERSR act: inactive

Results for N#Cc1c(N)nc2c3c(sc(=N)c2c1N)NC(=O)CC3c1ccccc1 (configuration not stated) ?
GRP78 ERSR act: inactive; A-T KAP1 phos: inactive; ClpP mod: inactive; Mito fusion yeast: inactive; TCR activator: inactive; MBNL1 CUG block: inconclusive

What do the screens show for `CCCNC(=O)CSc1nc(-c2ccc(OC)cc2)cc(C(F)(F)F)n1`?
GRP78 ERSR act: inactive; ClpP mod: 3.16µM; Mito fusion yeast: inactive

Results for Cc1ccc(-c2cc3nc4c(c(=O)n3[nH]2)CCCC4)cc1 ?
GRP78 ERSR act: inactive; ClpP mod: inconclusive; TCR activator: inactive

Results for COc1ccc(CCNC(=O)c2cnc3sc(N4CCCC4)nn3c2=O)cc1OC ?
GRP78 ERSR act: inactive; ClpP mod: 11.2µM

What do the screens show for `CC1=C(C)C(=O)C(CCCCC#CCCCC#CCO)=C(C)C1=O`?
GRP78 ERSR act: inactive; A-T KAP1 phos: inactive; ClpP mod: inactive; Mito fusion yeast: 18µM!; TCR activator: inactive; MBNL1 CUG block: inactive

What do the screens show for `NC[C@@H](O)c1ccc(O)c(O)c1`?
GRP78 ERSR act: inactive

How did COc1ccc(S(=O)(=O)N2CCN(C(=O)CNC(=O)c3ccc4c(c3)OCO4)CC2)cc1 do in these assays?
GRP78 ERSR act: inactive; A-T KAP1 phos: inactive; ClpP mod: 28.2µM; Mito fusion yeast: inactive; TCR activator: inactive

How did Cc1cc(C)n(-c2nc(NCC3CCCO3)c3c4c(sc3n2)COC(C)(C)C4)n1 (configuration not stated) do in these assays?
GRP78 ERSR act: inactive; A-T KAP1 phos: inactive; ClpP mod: inactive; Mito fusion yeast: inactive; TCR activator: inactive; MBNL1 CUG block: inactive

What do the screens show for `COc1ccc(Cl)cc1N(C)c1nc(N2CCN(S(=O)(=O)c3ccc(C)cc3)CC2)c2ccccc2n1`?
ClpP mod: inactive

What do the screens show for `COCCCNC(=O)CC(NS(=O)(=O)c1ccc(Cl)cc1)c1ccco1` (configuration not stated)?
GRP78 ERSR act: inactive; A-T KAP1 phos: inactive; ClpP mod: inactive; Mito fusion yeast: inactive; TCR activator: inactive; MBNL1 CUG block: inactive

How did Cc1nn(-c2ccccc2)c(N2CCCC2)c1/C=N/NC(=S)Nc1cc(C(F)(F)F)ccc1Cl do in these assays?
GRP78 ERSR act: inactive; A-T KAP1 phos: inactive; ClpP mod: 28.2µM; Mito fusion yeast: inactive; TCR activator: inactive; MBNL1 CUG block: inactive

Results for O=C(Nc1ccc(Cl)c(Cl)c1)c1ccccc1 ?
GRP78 ERSR act: inactive; A-T KAP1 phos: inactive; ClpP mod: inactive; Mito fusion yeast: inconclusive; TCR activator: inactive

What do the screens show for `c1ccc2c(c1)[nH]c1c(N3CCN(C4CCCCC4)CC3)ncnc12`?
GRP78 ERSR act: inactive; A-T KAP1 phos: inactive; ClpP mod: 32µM; Mito fusion yeast: inactive; TCR activator: inactive; MBNL1 CUG block: inconclusive

What do the screens show for `C#CC1(O)CCC2C3CCc4cc(O)cc(C)c4C3CCC21C` (configuration not stated)?
GRP78 ERSR act: inactive; ClpP mod: 32µM; TCR activator: inactive

How did O=C(O)c1ccccc1-c1nc(-c2ccccc2)c(-c2ccccc2)[nH]1 do in these assays?
GRP78 ERSR act: inactive; A-T KAP1 phos: inactive; Mito fusion yeast: inactive; TCR activator: inactive; MBNL1 CUG block: inactive

Results for O=C(NCC(=O)N1CCN(S(=O)(=O)c2ccccc2F)CC1)c1ccc2c(c1)OCO2 ?
GRP78 ERSR act: inactive; Mito fusion yeast: inactive; TCR activator: inactive

What do the screens show for `Cc1ccnc(NC(=O)c2cc(S(=O)(=O)N3CCCCC3)ccc2Cl)c1`?
GRP78 ERSR act: inactive; ClpP mod: 22.4µM; Mito fusion yeast: inactive; TCR activator: inactive; MBNL1 CUG block: inactive

How did CC(NC(=O)c1cc(F)ccc1F)c1nnc2n1CCN(Cc1ccccc1O)CC2 (configuration not stated) do in these assays?
GRP78 ERSR act: inactive

Results for c1ccc2c(c1)c1c(c3ccccc32)CN2CCCC2C1 (configuration not stated) ?
GRP78 ERSR act: inactive; ClpP mod: 20µM; TCR activator: inactive

Results for N#Cc1nc(-c2ccccc2)oc1NCc1ccco1 ?
GRP78 ERSR act: inactive; A-T KAP1 phos: inactive; ClpP mod: inactive; Mito fusion yeast: inactive; TCR activator: inactive; MBNL1 CUG block: inconclusive

How did Cc1sc(NC(=O)c2ccco2)c(C(c2ccccc2)N2CCC(C)CC2)c1C (configuration not stated) do in these assays?
GRP78 ERSR act: inactive; A-T KAP1 phos: inactive; ClpP mod: 28µM; Mito fusion yeast: inactive; TCR activator: inactive; MBNL1 CUG block: inactive

How did Cc1ccc(-c2nc3cc(N)ccc3o2)cc1 do in these assays?
GRP78 ERSR act: inactive; A-T KAP1 phos: inactive; ClpP mod: inactive; Mito fusion yeast: inactive; TCR activator: inactive; MBNL1 CUG block: inconclusive

How did Cc1ccc(S(=O)(=O)Nc2ccc(Nc3nccn4c(-c5cccc(OC(F)(F)F)c5)cnc34)cc2)cc1 do in these assays?
GRP78 ERSR act: inactive; ClpP mod: 32µM

What do the screens show for `Cc1nc(-c2ccc(S(=O)(=O)N3CCN(C4c5ccccc5-c5ccccc54)CC3)s2)cs1`?
GRP78 ERSR act: inactive; A-T KAP1 phos: inactive; ClpP mod: 28µM; Mito fusion yeast: inactive; TCR activator: inactive; MBNL1 CUG block: inactive

Results for Cn1cc(S(=O)(=O)c2ccccc2)c(=O)c2cc(F)c(N3CCOCC3)cc21 ?
GRP78 ERSR act: inactive; A-T KAP1 phos: inactive; ClpP mod: 28µM; Mito fusion yeast: inactive; TCR activator: inactive; MBNL1 CUG block: inactive

Bioassay records: PubChem BioAssay, National Center for Advancing Translational Sciences (NCATS)
